From PubChem BioAssay come the findings set out here.

A number with no mark means an inactive call. Calls of active or inactive are those of the source. Cut-off read from the data, not from the text of the source, unless noted: active = inhibition above about 42%; inactive = the rest.

A short description of experiment [1]: StAR promoter reporter inhibitors, counter-screen for LRH-1 inverse agonist project, cell-based, luminescence, high throughput (AID 651611; in the data active = inhibition above about 28%). The settings on record: StAR promoter luciferase reporter counterscreen, at 3.6 µM, stronger effect = higher value.
The target in experiment [2] is Nuclear receptor subfamily 5 group A member 2 (Homo sapiens) (UniProt O00482). Nature of the experiment: NR5A2 activity suppression in reporter cells – cell-based, luminescence, confirmation (AID 651613).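 Note: HEK293T cells co-transfected with LRH-1 and StAR promoter luciferase reporter; 0% = vehicle wells and 100% = parental cells lacking receptor.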 The settings on record: cell-based LRH-1 luciferase reporter, inverse agonism; at 3.6 µM; stronger effect = higher value.
The target of experiment [3] is Steroidogenic factor 1 (Homo sapiens) (UniProt Q13285). Nature of the experiment: inverse agonism at SF1 nuclear receptor – cell-based, luminescence, high throughput, counter-screen for LRH-1 inverse agonist project (AID 651614; in the data active = inhibition above about 44%;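 note: cells cotransfected with StAR promoter reporter and SF1 expression vector; 0% = vehicle on cells with receptor and 100% = vehicle on cells lacking receptor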). The settings on record: cell-based SF1 luciferase reporter, at 3.6 µM, stronger effect = higher value.
Experiment [4] in a line: compounds suppressing VP16-driven luciferase signal – cell-based, luminescence, high throughput, counter-screen for LRH-1 inverse agonist project (AID 651615; in the data active = inhibition above about 33%). Conditions: Gal4-VP16 luciferase reporter cells, at 3.6 µM, stronger effect = higher value.

Chain of Steroidogenic factor 1 (Homo sapiens) (Q13285 whole entry, looked up, the tested form may be a part): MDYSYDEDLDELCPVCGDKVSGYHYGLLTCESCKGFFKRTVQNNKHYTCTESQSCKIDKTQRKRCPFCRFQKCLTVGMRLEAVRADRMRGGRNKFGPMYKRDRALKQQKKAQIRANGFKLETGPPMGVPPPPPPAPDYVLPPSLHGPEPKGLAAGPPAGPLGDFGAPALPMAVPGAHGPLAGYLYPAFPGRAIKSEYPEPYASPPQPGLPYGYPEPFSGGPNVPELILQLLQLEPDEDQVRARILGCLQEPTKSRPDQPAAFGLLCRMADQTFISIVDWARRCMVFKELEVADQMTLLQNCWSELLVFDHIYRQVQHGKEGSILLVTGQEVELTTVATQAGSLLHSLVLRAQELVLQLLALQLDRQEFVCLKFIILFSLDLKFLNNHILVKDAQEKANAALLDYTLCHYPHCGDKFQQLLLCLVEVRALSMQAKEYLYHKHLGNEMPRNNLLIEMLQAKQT
Chain of Nuclear receptor subfamily 5 group A member 2 (Homo sapiens) (O00482 whole entry, looked up): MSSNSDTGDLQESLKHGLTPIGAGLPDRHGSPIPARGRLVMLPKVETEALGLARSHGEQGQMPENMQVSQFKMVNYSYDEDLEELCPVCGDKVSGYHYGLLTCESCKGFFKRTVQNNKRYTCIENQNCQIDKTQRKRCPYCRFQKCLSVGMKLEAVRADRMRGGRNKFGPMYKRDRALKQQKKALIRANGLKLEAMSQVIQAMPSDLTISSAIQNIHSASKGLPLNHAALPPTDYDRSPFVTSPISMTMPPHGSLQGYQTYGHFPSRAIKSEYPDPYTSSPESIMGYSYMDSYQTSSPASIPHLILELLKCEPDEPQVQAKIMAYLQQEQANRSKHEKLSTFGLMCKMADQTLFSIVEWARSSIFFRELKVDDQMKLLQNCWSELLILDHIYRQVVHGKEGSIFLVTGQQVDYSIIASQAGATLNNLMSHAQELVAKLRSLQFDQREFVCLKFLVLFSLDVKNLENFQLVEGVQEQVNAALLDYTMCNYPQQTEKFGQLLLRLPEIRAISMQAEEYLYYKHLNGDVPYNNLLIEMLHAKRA

As for `Cc1ccc(/C=C/S(=O)(=O)NCC(=O)OCC(=O)Nc2c(F)cccc2F)cc1`, the inhibition in experiment [1] is 26.3%; in experiment [2] it was 52% (active); in experiment [3], 55.4% (active); in experiment [4], -18.4%.
As for `CCN(CC)C1=CC(=O)OC12CCCCC2`, the inhibition is 2.42% in experiment [1], 51.2% (active) in experiment [2], 48.7% (active) in experiment [3] and -9.57% in experiment [4].
`COC(=O)c1c(NC(=O)c2ccco2)sc2c1CCN(C(C)=O)C2`: the inhibition in experiment [1] was 20%; in experiment [2], 54.4% (active); in experiment [3], 44.7% (active); in experiment [4] it was -41%.
For `O=C(N/N=C/c1ccc([N+](=O)[O-])o1)c1ccccc1-n1cccc1` the same measures were 32.3% (active), 71.6% (active), 63.4% (active) and 0.97%.
Consider `CC(=O)C1=C(c2cccc([N+](=O)[O-])c2)N(C(C)=O)n2c(C)nnc2S1`, for which the inhibition in experiment [1] was 5.25%; in experiment [2], 58.4% (active); in experiment [3] it was 50.3% (active); in experiment [4], -4.12%.
Take `CC1(c2ccc3ccccc3c2)NC(=O)N(CC(=O)N2CCN(Cc3ccc(C#N)cc3)CC2)C1=O` (stereo not drawn): the inhibition in experiment [1] is 32.1% (active); in experiment [2] it was 66.1% (active); in experiment [3] it was 62.4% (active); in experiment [4], 53.5% (active).
For `CCS(=O)(=O)Nc1cccc(-c2ccc3nnc(-c4cccnc4)n3n2)c1` the same measures were 21.7%, 52.1% (active), 49.5% (active) and -31.6%.
The corresponding values for `O=C(CSc1n[nH]c(-c2ccccc2)n1)Nc1ccc(N2CCOCC2)cc1` are 1.99%, 56.6% (active), 49% (active) and -15.3%.
`Cc1cccc(NC(=O)CSc2nnc([C@@H]3CCCN3C(=O)OC(C)(C)C)o2)c1C`: the inhibition was 33.4% (active) in experiment [1], 66.2% (active) in experiment [2], 73.5% (active) in experiment [3] and -39.9% in experiment [4].
For `CC(C)Cn1c(N)c(C(=O)NCC2CCCO2)c2nc3ccccc3nc21` (stereo not drawn) the same measures were 23.3%, 42.8% (active), 37.3% and 1.28%.
Take `Cc1cc(N2CCN(C(=O)c3ccco3)CC2)n2nc(-c3cccc(F)c3)cc2n1`: the inhibition was 14.2% in experiment [1], 54.6% (active) in experiment [2], 60.6% (active) in experiment [3] and -10.7% in experiment [4].
The corresponding values for `COc1ccc(/C=N/n2c(SC)nnc2-c2ccccc2)c(OC)c1OC` are 53.5% (active), 41.2% (active), 54.4% (active) and -31.8%.
The corresponding values for `CCOc1ccc(NC(=O)Cn2cc(C(=O)C3CC3)c3ccccc32)cc1` are 5.9%, 44.1% (active), 37.5% and -14.7%.
For the compound `O=C(COC(=O)c1ccc[n+]([O-])c1)Nc1ccc([N+](=O)[O-])cc1Cl`, the inhibition in experiment [1] is 17.6%; in experiment [2], 59.4% (active); in experiment [3], 56.2% (active); in experiment [4], 1.26%.
For `CCCN1Cc2cccc(C(=O)NC(C)c3cccs3)c2C1=O` (stereo not drawn) the same measures were -7.74%, 38.5%, 27.5% and 0.87%.
The corresponding values for `Cc1c(C#N)c(O)n(CCO)c(=O)c1N=Nc1ccccc1` are 13.4%, 44.4% (active), 41.7% and 6.91%.
With `O=C(Nc1ccc2oc(-c3ccccc3F)nc2c1)c1ccc([N+](=O)[O-])o1`, the inhibition in experiment [1] was -5.27%; in experiment [2] it was 46% (active); in experiment [3], 56% (active); in experiment [4] it was -24.7%.
For `COc1ccc(C(NC(=O)C(C)C)c2ccc3cccnc3c2O)cc1` (stereo not drawn) the same measures were 84.5% (active), 103% (active), 91.8% (active) and 87.7% (active).
The corresponding values for `CCC(C)n1c(SCC(=O)NCCc2ccc(S(N)(=O)=O)cc2)nc2ccsc2c1=O` (stereo not drawn) are 10.6%, 48.7% (active), 52.6% (active) and -3.41%.
The corresponding values for `Cc1ccc(OCCC(=O)OCC(=O)Nc2ccc(N3CCOCC3)cc2)cc1` are 16.6%, 54.8% (active), 46.6% (active) and -7.59%.
Consider `O=C(CSc1n[nH]c(-c2ccccc2)n1)Nc1ccc(F)cc1F`, for which the inhibition in experiment [1] was 5.84%; in experiment [2], 58.4% (active); in experiment [3], 50.4% (active); in experiment [4] it was 3.19%.
As to `Cc1c(C(=O)NC(C)c2ccncc2)oc2ccccc12` (stereo not drawn), the inhibition was -19.6% in experiment [1], 44.2% (active) in experiment [2], 42.9% (active) in experiment [3] and -7.87% in experiment [4].
The corresponding values for `Cc1ccc(C2CC(C(F)(F)F)n3nc(C(=O)NCc4ccco4)cc3N2)cc1` (stereo not drawn) are 0.64%, 44.1% (active), 44.8% (active) and -8.91%.
For `Cc1cc(=O)oc2cc(OCC(=O)N3CCN(C(=O)C4COc5ccccc5O4)CC3)ccc12` (stereo not drawn) the same measures were 21.1%, 49% (active), 42.1% and -11%.
For `COc1cc(C(=O)Nc2sc3c(c2C#N)CCN(C(C)=O)C3)cc(OC)c1OC`, the inhibition is 23.3% in experiment [1], 66.3% (active) in experiment [2], 62.2% (active) in experiment [3] and -16.2% in experiment [4].
For `CSc1nc(SCC(=O)NCc2ccco2)c2c3c(sc2n1)COC(C)(C)C3` the same measures were 6.43%, 54.7% (active), 57.6% (active) and 3.39%.
For `CCn1c2ccccc2c2cc(/C=N/n3c(C)nnc3C)ccc21` the same measures were 27.4%, 26.4%, 38.5% and -25%.
